Rows were chosen to be rich in hits. Some 7.3% of all compounds tested hit in one or more screens of this group.
NPC1 promoter act – activates the NPC1 promoter; Huh7 NPC1 promoter luciferase reporter, 24 h; AID 485313; Potency, µM (titrated, usually from 9.22 µM), without a hit: at the top dose activation, usual class: activators; hit rate 2.4% among 320,000; further: % of control where 0% means no effect; nearly all actives have a fitted effect of over 60% in size
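Stable NPC1-promoter luciferase Huh7 line; cpd (DMSO) 24 h, 37 °C, 5% CO2; Amplite luciferase reagent 10 min RT; luminescence readout. qHTS format.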
FLuc modulator – inhibits or activates purified firefly luciferase, miR-21 counter-screen; P08659; purified FLuc, Km substrates, luminescence inhibition; Potency, µM (highest dose often 57.5 µM), without a hit: at the highest dose activity change, negative = inhibition, hits mostly inhibitors; hit rate 6.9% among 360,000;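 further: plate controls were vehicle for no effect and reference inhibitor for full effect; nearly all actives have a fitted effect of over 55% in size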
Target sequence (P08659 whole entry, looked up): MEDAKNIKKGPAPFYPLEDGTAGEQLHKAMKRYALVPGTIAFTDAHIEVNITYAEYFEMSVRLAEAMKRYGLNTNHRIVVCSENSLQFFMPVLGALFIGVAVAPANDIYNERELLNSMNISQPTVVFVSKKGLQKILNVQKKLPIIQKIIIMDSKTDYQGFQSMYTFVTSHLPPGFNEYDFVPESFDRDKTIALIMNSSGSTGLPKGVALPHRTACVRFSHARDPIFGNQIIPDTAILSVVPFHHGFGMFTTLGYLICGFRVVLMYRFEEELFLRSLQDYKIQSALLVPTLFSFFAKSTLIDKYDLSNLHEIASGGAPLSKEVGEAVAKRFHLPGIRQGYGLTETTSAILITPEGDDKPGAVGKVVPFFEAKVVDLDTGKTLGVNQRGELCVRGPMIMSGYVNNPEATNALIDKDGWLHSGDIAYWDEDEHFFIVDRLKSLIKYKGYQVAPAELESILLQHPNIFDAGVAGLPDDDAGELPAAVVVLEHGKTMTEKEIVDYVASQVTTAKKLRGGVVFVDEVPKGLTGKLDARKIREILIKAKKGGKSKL
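Biochemical qHTS of compounds, final roughly 60 µM downward over six points, against 10 nM purified firefly luciferase using Km concentrations of substrates (10 uM D-luciferin, 10 uM ATP) in Tris acetate pH 7.5 buffer; luminescence output.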
SMN2 splice up – increases expression of the SMN2 splice variant; HEK293 SMN2-luciferase splicing reporter, luminescence, 30-36 h; Potency, µM (doses to about 46.1 µM), for inactives: top-dose activity change, positive = activation, most hits filed as activators; hit rate 2.8% among 210,000; AID 1458; further: % of control where 0% means no effect; nearly all actives have a fitted effect of over 55% in size
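HEK293 cells carry an SMN2 […]–luciferase reporter in which exon 7 inclusion puts luciferase in frame. Cells were plated 10-12 h before compound addition, then incubated 30-36 h at 37C. ONE-Glo luminescence was read; sodium butyrate at 4.5 mM final served as control.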
Rab9 promoter act – Rab9 promoter activation; Huh7 Rab9 promoter-luciferase reporter, luminescence, 24 h; Potency, µM (top dose mostly 9.22 µM), inactives show at the highest dose activation, negative = inhibition, hits mostly activators; hit rate 2.8% among 320,000; further: % of control where 0% means no effect; nearly all actives have a fitted effect of over 60% in size
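Huh7 cells stably carrying Rab9 promoter–luciferase reporter, plated 1500 cells/well, compound added after 2 h and incubated 24 h at 37 °C; luciferase luminescence then read after 10 min with detection reagent.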
Luc counter – Kinase-Glo luciferase inhibition (counter-screen); Kinase-Glo luciferase, ATP luminescence, 8 min; Q27757; Potency, µM (top dose mostly 38.3 µM), for inactives: at the top dose activity change, negative = inhibition, hits mostly inhibitors; AID 1379; hit rate 0.28% among 200,000; further: on the % scale 0 is the no-effect control and ±100 the full control effect; nearly all actives have a fitted effect of over 60% in size
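Compounds were added to a substrate mix at pH 7.2 (50 mM imidazole, 10 uM ATP, within the enzyme's linear range), followed by Kinase-Glo detection reagent; luminescence was measured after 8 minutes at ambient temperature.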
ELG1 genotox – inducers of genotoxicity in HEK293T ELG1-luciferase cells; HEK293T ELG1-luciferase reporter, luminescence, 16 h; Potency, µM (titrated, usually from 46 µM), for the others: at the highest dose activity change, positive = activation, actives largely listed as activators; hit rate 1.3% among 330,000; further: % of control where 0% means no effect; nearly all actives have a fitted effect of over 60% in size
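ELG1-luciferase HEK293T cells, 2,000/well; compound pinned in; 16 hr, 37 °C, 5% CO2; ONE-Glo, 30 min RT; luminescence on CCD imager.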
Numbers without * were called inactive; ? = inconclusive; . = no result shown; [ ] = dose if it differs, or a comment. The call rests on the fitted dose curve; in most records, active means well fitted curve in the direction sought with a large enough effect; inconclusive means small, poorly fitted or top-dose-only effect, or another doubt; inactive means no such curve, though single readings can be large; an effect the other way counts as inactive or inconclusive. Potency means the concentration at half of the fitted maximal effect.

SMILES	NPC1 promoter act	FLuc modulator	SMN2 splice up	Rab9 promoter act	Luc counter	ELG1 genotox
COc1ccc(-c2c3c(=O)n(C)c(=O)n(C)c3c3n2-c2ccccc2NC3c2ccco2)cc1 (stereo unspecified)	.	3%	.	.	.	.
Cc1ccc(-n2nnc(-c3cnc4ccccc4c3)n2)cc1	0.89µM*	0.43µM*	.	0.32µM*	.	1.6µM*
CC(C)(C)NC(=O)c1cccc(NC(=O)c2ccc3c(c2)C(=O)N(C(C)(C)C)C3=O)c1	0%	11µM*	.	-4%	.	0%
O=C(/C=C/c1ccc(F)cc1)NC(=S)N1CCN(c2ccccn2)CC1	?	21µM*	.	2.5µM*	.	10%
Cn1c(-c2ccc(Cl)nc2)nc2ccccc21	3%	?	.	0%[1.84 µM]	.	11%
O=C(O)CCSc1ncnc2sc(-c3ccccc3)cc12	-23%	21µM*	.	-27%	.	-7%
CCOC(=O)c1c(Oc2ccc(OC)cc2)nnc(-c2ccccc2)c1-c1ccccc1	.	2%	-43%	.	.	.
C=CCSc1nc2c(cnn2-c2ccccc2)c(=O)n1N	1.4µM*	8.5µM*	.	1.4µM*	.	?
CCCc1cc(C(=O)Nc2ccccc2SC)no1	17%	?	?	?	-6%	?
CCc1ccc(-n2nc3cc(C)c(NC(=O)c4cc(OC)cc(OC)c4)cc3n2)cc1	.	1.3µM*	2%	.	.	.
COC(=O)c1cc(NC(=O)C2COc3ccccc3O2)ccc1Cl (stereo unspecified)	7%	-18%	4%	-2%	-2%	0%
O=C(Nc1ccccc1C(=O)O)c1ccc(NC(=O)C2CCCO2)cc1 (stereo unspecified)	-4%	6.7µM*	.	-2%	.	3%
O=C(/C=C/c1ccc(Cl)c(Cl)c1)N1CCc2ccccc21	3.2µM*	?	7.1µM*	2.8µM*	0%	?
COc1ccc(OC)c(/C=C/C(=O)Nc2cccc(S(=O)(=O)NC3=NCCCCC3)c2)c1	-2%	?	.	-2%	.	-1%
Cc1ccc(N=Nc2ccc(O)cc2)c(Br)c1	?	3.4µM*	.	3.2µM*	.	12µM*
CCc1cccc(NC(=O)Cn2c(=O)n3nc(-c4cccc(F)c4)nc3c3ccccc32)c1	.	0%	.	.	.	.
Cc1cc(=O)[nH]c(SCC(=O)Nc2nnc(SCc3ccccc3)s2)n1	-6%	13µM*	-26%	-1%	0%	-7%
Cn1cccc1/C=N/NC(=O)c1cc(-c2cccs2)nc2ccccc12	-16%	13µM*	0%	-9%	3%	-5%
COc1ccc2cc(C(=O)c3ccccc3)c(=O)oc2c1	?	?	-7%	?	-3%	?
CC(=O)Nc1nc2ccc(Br)cc2s1	3.2µM*	17µM*	8%	2.8µM*	-4%	?
COc1ccccc1OCC(=O)Nc1ccc(Cl)cc1	13%	?	?	20%	1%	14%
Cc1ccc(C(=O)Cn2nnc3ccccc32)cc1	1.4µM*	5.4µM*	?	1.6µM*	-3%	?
CCSc1ncccc1-c1nc2ccccc2[nH]1	?	?	?	29%	-6%	?
C#CCOC(=O)[C@H](N)CC(N)=O	.	.	-12%[9.22 µM]	.	-5%[7.66 µM]	.
Cn1c(NCc2cccc(Br)c2)nc2ccccc21	-1%	-15%	-10%	3%	-4%	?
SMILES	NPC1 promoter act	FLuc modulator	SMN2 splice up	Rab9 promoter act	Luc counter	ELG1 genotox
CC(C)c1cc(C(=O)NC(C)c2ccccc2)no1 (stereo unspecified)	.	-3%	-7%	.	.	.
CCCCC(=O)c1c(O)c2ccccc2oc1=O	1%	?	-12%	-1%	-3%	-9%
CNC(=O)/C(C#N)=C/c1ccc(-c2nc3ccccc3s2)o1	2.8µM*	?	.	1.4µM*	.	?
N#Cc1ccc(NCC(=O)Nc2ccc3c(c2)OCCO3)cc1	-4%	?	-10%	0%	2%	0%
Cc1ccc(Cl)cc1N1CCN(C(=O)Cn2c(-c3cccs3)cc3cc(F)ccc32)CC1	.	2%	.	.	.	.
Cc1cccc(NC(=O)CSc2nnc(-c3cc(C)n(-c4ccccc4)c3C)o2)c1C	-1%	17µM*	5%	-3%	1%	0%
Cc1ccc(/C(O)=C2/C(=O)C(=O)N(Cc3ccco3)C2c2cccs2)cc1 (stereo unspecified)	-4%	24µM*	11%	-3%	-4%	1%
Cn1c(C(=O)NCc2ccccc2Cl)cc2sc(Cl)cc21	.	?	28µM*	.	.	.
CCc1cc(C(=O)Cc2nc3ccccc3s2)c(O)cc1OCC(=O)O	2%	21µM*	.	12%	.	2%
O=S(=O)(Cc1ccccc1)N1CCN(Cc2ccc(Br)cc2)CC1	?	?	.	21%	.	16µM*
O=C(c1cc(-c2ccc(Cl)cc2)on1)N1CCN(c2ccc(F)cc2)CC1	0%	-2%	.	-1%	.	-1%
COc1cccc2c1cc1c(=O)n(CC(=O)O)nc(C)n12	.	-1%	3%	.	.	.
O=C(NNC(=O)c1ccc(NC(=O)c2ccccc2)cc1)c1ccc(F)cc1	1%	1%	.	8%	.	18µM*
O=C1[C@H]2[C@H]3C=C[C@@H](C4[C@H]3[C@@H]3C(=O)N(CN5CCSCC5)C(=O)[C@H]43)[C@H]2C(=O)N1CN1CCSCC1 (stereo partly specified)	.	.	-19%[9.22 µM]	.	-5%[7.66 µM]	.
CCCCN(CC)C(=O)CSc1nc2n[nH]c(C)c2c(=N)n1-c1cccc(Cl)c1	.	-5%	.	.	.	.
CN(C)c1ccnc2sc(C(N)=O)c(N)c12	17%	-6%	1%	13%	-4%	-25%
CC(=O)c1cccc(NC(=O)c2ccccc2-c2ccccc2C(=O)O)c1	5%	2%	.	-11%	.	-5%
Cc1ccc2c(c1C)NC(=O)C21N2CCCC2C(C(=O)c2ccc3ccccc3c2)C12C(=O)Nc1ccccc12 (stereo unspecified)	0%	9.5µM*	.	12%	.	-8%
CCn1c(-c2ccc(F)cc2)cnc1SCC(=O)N1CCCCC1C (stereo unspecified)	?	11µM*	1%	?	-4%	6.5µM*
